# This is a sample that favours compounds with a hit; in the whole collection about 11% have one here.
# NS1 inh = qHTS Assay for Inhibitors of Influenza NS1 Protein Function. Potency, µM (top dose mostly 46.1 µM), for inactives: at the highest dose activity, positive = more growth. actives 0.4% (n = 270,000); calls by dose curve; note: actives are rising curves; nearly all actives have a fitted effect of over 50% in size
#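 OD600 was taken as the measure of yeast growth restored by compound in an NS1-expressing S. cerevisiae strain. Cells had been washed out of glucose medium and diluted 1:100 into galactose -URA medium, pH 6.0.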
# HCV inh = qHTS Assay for Inhibitors of Hepatitis C Virus (HCV); Huh7.5.1 HCVcc-Cre infection, luciferase reporter, 44 h; Potency, µM (titrated, usually from 41.8 µM), for the others: top-dose activity change, negative = inhibition, usual class: inhibitors; actives 3.4% (n = 340,000); AID 651820, 2012; note: % is set by controls: 0 for no effect and ±100 for the full control effect
#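 Whole-lifecycle infectious HCVcc-Cre system; cells 1,000/well, compound then virus (~0.5 moi) added 4 h after plating, 44 h culture. Luciferase read 15 sec following 15 min substrate incubation, room temp.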
# Vaccinia mCherry = qHTS for Stage-Specific Inhibitors of Vaccinia Orthopoxvirus: mCherry Reporter Primary qHTS; Vaccinia virus mCherry reporter infection, fluorescence; Potency, µM (series often up to 36.5 µM), inactives show at the highest dose activity change, negative = inhibition, usual class: inhibitors; actives 0.63% (n = 310,000); AID 720579, 2013; calls by dose curve; tested in A549 cells; note: % is set by controls: 0 for no effect and ±100 for the full control effect; nearly all actives have a fitted effect of over 35% in size
# Pf growth 96h = Primary qHTS for delayed death inhibitors of the malarial parasite plastid, 96 hour incubation | AID 504834, 2011 | actives 6.9% (n = 320,000) | Potency, µM (highest dose often 28.7 µM), without a hit: at the highest dose activity change, negative = inhibition, most hits filed as inhibitors | P. falciparum luciferase reporter growth, 96 h; note: % is set by controls: 0 for no effect and ±100 for the full control effect
#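 Readout is luminescence from an integrated firefly luciferase in P. falciparum. Red cells, 2% hematocrit and 0.05% parasitemia final, were cultured with compound through two parasite generations (96 hours) at 37 C, 5% CO2.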
# Pf growth 48h = Primary qHTS for delayed death inhibitors of the malarial parasite plastid, 48 hour incubation; actives 5.9% (n = 310,000); AID 504832, 2011; P. falciparum luciferase growth in erythrocytes, 48 h; Potency, µM (doses to about 28.7 µM), for the others: top-dose activity change, negative = inhibition, most hits filed as inhibitors; note: % is set by controls: 0 for no effect and ±100 for the full control effect
#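 In quantitative HTS format, infected erythrocytes bearing luciferase-reporter parasites were treated for a single generation at 37 C. Luminescence after adding detection reagent served as the growth measure.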
# VACV Venus inh = qHTS for Stage-Specific Inhibitors of Vaccinia Orthopoxvirus: Venus Reporter Primary qHTS. Potency, µM (highest dose often 36.5 µM), for the others: at the highest dose activity change, negative = inhibition, hits mostly inhibitors. Vaccinia virus Venus reporter expression, fluorescence. actives 0.46% (n = 330,000); calls by dose curve; tested in A549 cells; note: % is set by controls: 0 for no effect and ±100 for the full control effect; nearly all actives have a fitted effect of over 30% in size
# An asterisk follows results filed as active; i = inactive; ? = inconclusive; · = no result given; [ ] = remark or other dose. Unless noted, calls come from the whole dose curve; as a rule, active = well fitted inhibition curve with a large enough effect; inconclusive = small, poorly fitted or top-dose-only effect, or another doubt; inactive = no such curve, though single readings can be large or run the other way. Potency is the fitted concentration of half-maximal effect.
SMILES,NS1 inh,HCV inh,Vaccinia mCherry,Pf growth 96h,Pf growth 48h,VACV Venus inh
CC(=O)c1ccc(N(CC(=O)NC2CCCC2)C(=O)CNC(=O)c2ccco2)cc1,-1%,12%,-6%,24%,14%,1%
CCCCCc1ccc(-c2cn(CC3CCCCC3)nn2)cc1,?,4%,-15%,12µM*,79%,-1%
COc1ccccc1NC(=O)c1ccc(NC(=O)CN2CCCC2)cc1,-1%,?,i,11%,1%,-22%
COc1cccc(/C=N/NC(=O)c2ccccc2N(Cc2ccccc2)S(=O)(=O)c2ccccc2)c1OC,?,?,?,12µM*,?,-5%
Cc1cc(C)n(-c2nc(SCC(=O)NCC3CCCO3)c3c4c(sc3n2)CCCC4)n1 (stereo not drawn),-31%,·,·,4.1µM*,12µM*,·
COC(CNC(=O)c1ccc(CS(=O)(=O)c2ccc(C)cc2)o1)OC,2%,6%,i,2.6µM*,9%[0.00184 µM],-12%
CC1=CC(O)C(O)C2(C)C1CC1OC(=O)C(O)C3C(C)C(O)C4(O)OCC13C42 (stereo not drawn),·,13%,?,·,·,7.9µM*
CC(=O)Nc1sc2c(c1CN1CCCC1)CCCC2,-1%,?,-13%,?,?,-7%
O=C(CN1CCN(Cc2ccc(F)cc2Cl)C1=O)NCCc1ccccc1,-1%,-7%,?,?,·,?
CCOc1ccc2ccccc2c1CNCCN1CCOCC1,-8%,-5%,-17%,5.2µM*,13µM*,-6%
CCCc1nc2c(s1)CCc1onc(-c3ccc(Br)cc3)c1-2,·,-12%,-5%,·,·,-7%
COc1ccc(C(C)(C)C)cc1NC(=O)c1ccc[n+]([O-])c1,-4%,1%,i,13%,41%,-1%
Cc1ccc(C)c(-n2ccnc2SCC(=O)O)c1,-8%,7%,-12%,5%,·,-8%
COc1ccc(Nc2c(-c3ccc(Cl)cc3)nc3cnccn23)cc1OC,·,·,-9%,·,·,8%
Cc1ccc(O)c(-c2cc(C(F)(F)F)[nH]n2)c1,-37%,-26%,·,15µM*,?,·
O=C(O)CS(=O)CC(=O)NCc1cccc(C(F)(F)F)c1 (stereo not drawn),6%,11%,i,2%,13%,-7%
O=c1cc(O)nc(SCc2ccccc2)[nH]1,28%,10%,·,·,-1%,·
Cc1ccnc(NC(=O)C2CCN(S(=O)(=O)c3ccc4c(c3)CC(C)N4C(=O)C3CCC3)CC2)c1 (stereo not drawn),-13%,?,-2%,?,10µM*,-30%
Nc1ccc(Nc2ccccc2N)cc1,14%,11µM*,12%,-24%,?,-4%
COc1cc(NC(=O)c2csc(-c3ccncc3)n2)cc(C(=O)Nc2cccc(C(F)(F)F)c2)c1,8%,7%[8.37 µM],-8%,5.2µM*,?,-27%
CCCCN1C(=O)C(CC(=O)NC2CC2)CC(C(=O)N(C(C)C)C(C)C)=C1C (stereo not drawn),·,·,2%,·,·,-3%
O=[N+]([O-])c1ccc(Cl)c(NC2=NCCCCC2)c1,-5%,-11%,-13%,9.3µM*,?,-8%
CC(C)Oc1ccc(C(=O)Nc2ccccc2N2CCOCC2)cc1,-2%,-4%,·,187%,?,·
CCOc1ccccc1NC(=O)c1cccc2c1C(=O)N(CCOC)C2,-63%,-17%,i,-23%,·,-23%
Cc1ccccc1-c1cc(C(=O)NCc2cccc(C(F)(F)F)c2)n(CC2CC(c3cccnc3)=NO2)n1 (stereo not drawn),·,8.9µM*,0%,·,·,-14%
SMILES,NS1 inh,HCV inh,Vaccinia mCherry,Pf growth 96h,Pf growth 48h,VACV Venus inh
COc1ccccc1-c1nnc(SCC(=O)c2c(N)n(C3CC3)c(=O)[nH]c2=O)n1C,·,15%,·,12µM*,?,·
COc1ccc(Cc2nnc(-c3cccc(C)c3)o2)cc1OC,-45%,-15%,-14%,-3%,29%,-19%
CCOC(=O)c1c(C)n(C)c2ccc(OC(=O)c3ccc([N+](=O)[O-])cc3)cc12,3%,7%,-4%,-23%,19%,-8%
CCOC(=O)CCc1c(C)c2ccc(O)cc2oc1=O,-27%,10%,-12%,?,-7%,-14%
CN(C)CCN(CC1CCCN(Cc2ccccc2F)C1)C(=O)c1ccc(Cl)cc1 (stereo not drawn),2%,?,?,13µM*,?,-9%
COCCn1c(-c2ccco2)csc1=Nc1cccnc1,6%,-19%,·,·,?,·
O=C(O)CSc1nc2c(cnn2-c2ccccc2)c(=O)n1-c1ccc(Br)cc1,?,5%,-13%,4%,1%,0%
Cc1oc2c(C)c3oc(=O)c(CCC(=O)NCCCn4ccnc4)c(C)c3cc2c1C,0%,10µM*,-15%,?,13µM*,-6%
Cc1ccc(N2C(=O)CN(Cc3sccc3C)C2=S)cc1C,12%,-4%,i,-10%,12µM*,-3%
Cc1cc(NC(=O)c2cc(CC(C)C)on2)no1,-4%,7%,0%,13%,82%,-11%
O=C1CC(c2ccco2)CC2=C1C1c3ccccc3C(=O)N1c1ccccc1N2 (stereo not drawn),7%[9.22 µM],?,·,28%,?,?
CC(C)(O)C#Cc1ccc(C(=O)N2CCN(c3ccc(Cl)cc3)CC2)cc1,·,6%,1%,6.6µM*,9%,-1%
CCCN(C)C[C@@H]1OCc2cnnn2CCCC(=O)N([C@H](C)CO)C[C@H]1C,·,·,-14%,·,·,-4%
CCOC(=O)c1cnc2ccc(C)cc2c1NCCO,-8%,-4%,·,?,13µM*,-8%
CCNc1nc(NC(C)C)nc(N(C#N)CCOc2ccc(Cl)cc2Cl)n1,-36%,5µM*,·,·,?,·
Cc1cccc(N(C(=O)c2snc(C(N)=O)c2N)C(C(=O)NCC2CCCO2)c2ccc(N(C)C)cc2)c1 (stereo not drawn),13%,-10%,7%,40%,13µM*,2%
O=C(CCS(=O)(=O)c1ccc(Br)cc1)N1CCN(Cc2ccccc2)CC1,-8%,3%,·,68%,4%,?

# Source: PubChem BioAssay (National Center for Advancing Translational Sciences (NCATS))
